Test results published in PubChem BioAssay (NCI).
Compounds without any hit were thinned out: in the full panel of roughly 83,000, 20% have a hit.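 Negative percent growth values reflect cell death: -40 means 40% of the cells present at the start died, and -100 means all died.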 A number with no mark means an inactive call. Activity calls are given as the source filed them.

System: SNB-75 CNS
Assay: NCI-60 one-dose screen, 48 h (100 = growth as untreated, 0 = no growth, -100 = all killed)
Conditions: 10 µM unless noted
Description: Growth inhibition of the SNB-75 human tumor cell line is measured as a screen for anti-cancer activity. Cells are grown in 96 well plates and exposed to the test compound for 48 hours. Compounds are tested at a single concentration, which is 10^-5 M for most compounds. The reported endpoint is percent growth (GI% or GIPRCNT), where numbers from 0 - 100% represent growth inhibition, and numbers from -100% - 0 represent cell death. For example, a value of 40 represents 60% growth inhibition. A value of 0 means no net growth occurred over the course of the experiment. A value of -40 indicates 40% of cells at the beginning of the experiment died by the end of the experiment. A value of -100 means all cells are dead at the end of the experiment.
NCI-60 Human Tumor Cell Lines Screen was performed using the standard one-dose NCI protocol, which is described in more detail at https://dtp.cancer.gov/discovery_development/nci-60/default.htm.
Compounds with GIPRCNT values below 10 were considered active. Activity score was based on GIPRCNT using the following formula: […]
Score is 0 for GIPRCNT values of 100 or above, 50 for GIPRCNT values of 0, and 100 for GIPRCNT values of -100.

SMILES	growth
CN(CCC#N)C(=O)Nc1ccccc1	99.2%
CCCS(=O)(=O)Nc1ccc(F)c(C(=O)c2c[nH]c3ncc(-c4ccc(OCCCC5CCCCN5)nc4)cc23)c1F (stereo not given)	19.4%
Cc1c(C(=O)Nc2nc3ccccc3[nH]2)cnn1-c1ccccn1	104%
N#CC(C#N)=C1NC(c2ccccc2)=C(c2ccccc2)C(c2ccccc2Cl)=C1C#N	107%
CNc1cccc2c1C(=O)c1cccc(N)c1C2=O	71.5%
Cc1cccc(C)c1NC(=O)CN(CC(C)C)CC(O)COc1ccccc1 (stereo not given)	86.6%
COc1ccc(-c2nc(C#N)c(NCC(c3ccc(Cl)cc3)N3CCCCC3)o2)cc1 (stereo not given)	91%
C#C[C@@]1(O)[C@@H](CO)O[C@@H](n2cc(Cl)c3c(N)ccnc32)[C@@H]1O	140%
CCOC(=O)C(=Cc1c(-c2ccccc2)[nH]c2ccccc12)C(=O)OCC	48.4%
COc1ccc(C2CC(c3ccc(OC)cc3O)=NN2c2ccc(S(N)(=O)=O)cc2)cc1 (stereo not given)	58.2%
Cc1cc(C)c2nc(Nc3nc(C)c(C)c(=O)[nH]3)nc(C)c2c1	51.3%
NC(=O)C(O)(c1ccccc1)c1ccccc1	89%
O=C(/C(=C/c1ccc([N+](=O)[O-])cc1)SCc1ccc(Cl)cc1)c1ccc(F)cc1	82.3%
CC(=O)OC[C@]12CC[C@@H](c3cn(Cc4ccc(Cn5cc([C@@H]6CC[C@]7(COC(C)=O)CC[C@]8(C)[C@H](CC[C@@H]9[C@@]%10(C)CC[C@H](OC(C)=O)C(C)(C)[C@@H]%10CC[C@]98C)[C@@H]67)nn5)cc4)nn3)[C@@H]1[C@H]1CC[C@@H]3[C@@]4(C)CC[C@H](OC(C)=O)C(C)(C)[C@@H]4CC[C@@]3(C)[C@]1(C)CC2	105%
NC[C@@H]1CCN(c2cc3c(cc2F)c(=O)n(N)c(=O)n3Cc2ccc(-c3ccccc3)cc2)C1	77.9%
CC1(C)[C@@H](O)CC[C@]2(C)[C@H]3CC[C@@H]4[C@H]5[C@H](c6cn(-c7ccccc7)nn6)CC[C@]5(CO)CC[C@@]4(C)[C@]3(C)CC[C@@H]12	81.9%
O=C(N/N=C/C[C@@H]1[C@@H](/C=C/[C@@H](O)COc2cccc(Cl)c2)[C@H](O)C[C@@H]1O)c1ccncc1	90.5%
O=CN1N=C(c2ccc(F)cc2)CC1c1cccc(Nc2ccnc3cc(C(F)(F)F)ccc23)c1 (stereo not given)	92%
COC(=O)c1nc(-c2ccccc2)oc1S(=O)(=O)n1nc(-c2ccccc2)cc1N	93.4%
CCC[S@](=O)c1ccc2nc(NC(=O)OC)[nH]c2c1	86.2%

SMILES	growth
CC(C)Cc1cc(CNC(=O)C2[C@H]3CN(C(=O)c4ccccc4)C[C@@H]23)nn1-c1ccccc1 (stereo not given in full)	105%
N#Cc1c(-c2ccc(F)cc2)c(C#N)c2c(C#N)c(N)nn2c1N	87.8%
CN1CCN(/C=C2\CC(C(=O)NCc3ccc(Cl)cc3Cl)NC2=O)CC1 (stereo not given)	106%
Cc1ccc2nc3nc4ccc[nH]c4cc3c2c1	72.3%
O=CN1N=C(c2ccc3c(c2)OCO3)CC1c1cccc(Nc2ccnc3cc(C(F)(F)F)ccc23)c1 (stereo not given)	89%
COc1ccc(-c2cs/c(=N\N=C\c3ccc(O)cc3O)n2/N=C/c2ccc(O)cc2O)cc1	29.7%
COc1ccc(N(C)c2nc(Cl)nc3ccn(C)c23)cc1	56.8%
C=C1C(=O)O[C@H]2[C@H]1CC/C(COC(=O)n1ccnc1)=C\CC[C@@]1(C)O[C@@H]21	92.8%
Nc1cc(N)nc(SCC(=O)O)n1	100%
O=c1c2ccccc2oc2ccc(OCCCCCN3CCCCCC3)cc12	77.1%
Nc1ccc2c(c1)C(=O)C(=O)c1c-2nc2ccccn12	37.5%
CN1CCN(S(=O)(=O)O[C@@H]2C(=O)N(c3cc4c5ccccc5ccc4c4ccccc34)[C@H]2c2ccc(F)cn2)CC1	74.6%
CO[C@@]12C=C[C@@]34CCC(=O)N3c3ccccc3[C@@H](O1)C4C2	90.5%
COc1ccc(/C=C/C(=O)c2ccc(NC(=O)CSc3nnc(-c4ccc(OC)c(OC)c4)n3-c3ccccc3)cc2)cc1	63.3%
CCOCCc1c(O)nc(SC)[nH]c1=O	78.7%
CC[C@H](Nc1ncnc2nc[nH]c12)c1nc2cccc(CC(=O)c3ccc(C(=O)NO)cc3)c2c(=O)n1-c1ccccc1	56.3%
CCCCn1c(=O)c(/C=C/C(=O)/C=C/c2cc3ccccc3n(CCCC)c2=O)cc2ccccc21	48.8%
CCOC(=O)c1ccc(Nc2ncnc3ccc(NC(=O)c4ccccc4)cc23)cc1	77.9%
C=C1C(=O)O[C@H]2[C@H]1CC/C(COC(=O)c1c[nH]c3ccccc13)=C\CC[C@@]1(C)O[C@@H]21	-2.2% (active)
C#Cc1cccc(Nc2ncnc3ccc(NC(=O)c4ccccc4)cc23)c1	67.2%
